NALP1 yeast inh – NALP1 inflammasome inhibitors in reconstituted yeast, colorimetric, S. cerevisiae, triplicate retest; S. cerevisiae NALP1/ASC/caspase-1 growth, X-gal OD620, 72 h; inhibition, % at 10 µM; 280,000 tested, 0.61% active; AID 2071, 2009; in the data active = inhibition mostly above about 24%, no sharp cut-off; inactive = mostly below about 32%
tim23-1 inh – growth inhibitors of tim23-1 mutant yeast, primary screen, luminescence, uHTS; S. cerevisiae tim23-1 growth, BacTiter-Glo luminescence, 24 h; inhibition, % at 20 µM; 330,000 tested, 1.3% active;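 active = growth inhibition of the mutant yeast at or above 50%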;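 note: temperature-sensitive mutant grown at 25 °C; plate controls were DMSO-treated mutant yeast for no effect and medium wells lacking yeast for full effect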
NLRP3 yeast inh – NALP3 inflammasome inhibitors in reconstituted yeast, primary screen, luminescence, uHTS; Yeast reconstituted NLRP3/ASC/caspase-1, beta-gal luminescence, 24 h; inhibition, % at 10 µM; 330,000 tested, 0.39% active;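 active = inhibition of 50% or more; inactive = inhibition below 50%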;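 note: plate controls were induced DMSO wells for no effect and uninduced yeast grown without galactose for full effect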
tim10-1 inh – growth inhibitors of tim10-1 mutant yeast, primary screen, luminescence, uHTS; S. cerevisiae tim10-1 ts strain growth, BacTiter-Glo, 24 h; inhibition, % at 20 µM; 330,000 tested, 2.2% active; AID 463190, 2010;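 active = inhibition of at least 40%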;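 note: mutant grown at 25 °C; 0% = DMSO wells with yeast and 100% = wells holding no yeast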
TIM10 inh – growth inhibitors of isogenic TIM10 control yeast, primary screen, counter-screen for tim10-1 yeast inhibitor project, luminescence, uHTS; S. cerevisiae TIM10 strain growth, BacTiter-Glo luminescence, 24 h; inhibition, % at 10 µM; 330,000 tested, 1.4% active; AID 463195, 2010;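 active = inhibition of 40% or more at the single tested concentration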;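 note: wild-type TIM10 isogenic control strain grown at permissive 25 °C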
tim10-1 conf – growth inhibitors of tim10-1 mutant yeast, confirmation, single concentration, luminescence, S. cerevisiae. inhibition, % at 20 µM. S. cerevisiae tim10-1 ts strain growth, BacTiter-Glo, 24 h. AID 463213, 2010. 7,400 tested, 56% active. shares compounds with tim10-1 inh;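 active = inhibition of yeast growth at or above a set limit in either of two repeat tests at 20 µM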;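 note: tim10-1 mutant grown at permissive 25 °C to find synthetic lethal compounds; 0% = DMSO yeast wells and 100% = medium wells without yeast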
The depositor's hits bear a star; . = no result shown. This is a sample that favours compounds with a hit; in the whole collection about 4% have one here.

SMILES	NALP1 yeast inh	tim23-1 inh	NLRP3 yeast inh	tim10-1 inh	TIM10 inh	tim10-1 conf
CCc1ccc(CN(C)C(=O)c2cc(COc3cccc4cnccc34)on2)cc1	16	40	-2	44*	17	2
COc1ccc(-c2csc(NC(=O)C3COc4ccccc4O3)n2)cc1OC (centres undefined)	12	39	16	43*	16	31
CCC(O)C1CCN(C(=O)c2ccc(OC3CCN(Cc4ccccn4)CC3)cc2)CC1 (centres undefined)	-9	2	7	-16	-7	.
COC(=O)C(CC(=O)c1ccc(Br)cc1)n1ccnc1 (centres undefined)	3	49	-2	72*	34	44*
O=C(OCc1nnc(-c2ccccc2)o1)c1ccco1	-4	-11	7	41*	15	12
CCCN(CC(=O)Nc1ccccc1C)C(=O)CCl	12	31	-13	41*	35	23
CC[C@@]1(c2ccccc2)C(=O)N(C(=O)OC)N1C(=O)OC	-9	-8	13	0	-14	.
O=C(c1csc2c1CCCC2)N1CCN(c2ccc(F)cc2)CC1	-16	37	-15	43*	9	31
Cc1cccc(OCC(=O)Nc2nccs2)c1C	38*	24	-4	42*	21	25
COc1ccccc1Cn1c(-c2ccccc2OC)nc2ccccc21	25	37	-11	35	39	.
Cc1ccc(S(=O)(=O)c2nc(S(C)(=O)=O)sc2N2CCC(C)CC2)cc1	-4	47	-5	46*	25	18
CC(C)C(=O)NNC(=O)CN1CCN(c2nc(-c3ccccc3)cs2)CC1	3	3	4	11	11	.
CC(Oc1ccc(Cl)cc1Cl)C(=O)Nc1ccc(S(=O)(=O)Nc2cnc3ccccc3n2)cc1 (centres undefined)	25	-6	10	42*	-5	15
CC(C)(C)NC(=S)NC1CC1	-3	4	5	7	16	.
CC(C)(C)n1nnnc1C(c1ccccn1)N(Cc1ccccc1)Cc1ccc(Cl)cc1 (centres undefined)	9	32	5	50*	39	31*
O=S(=O)(Nc1ccc(Cc2ccncc2)cc1)c1ccc(Cl)c(Cl)c1	-2	-37	-7	-11	-50	.
N#Cc1cc(C(=O)c2ccccc2OCC(=O)Nc2ccccc2Cl)cn(C2CCCCC2)c1=O	21	26	-3	43*	8	18
CC(C)(C)[C@H]1CCC(=O)N([C@H](CN=[N+]=[N-])Cc2ccccc2)CC1	-2	36	1	41*	19	24
CCOC(=O)c1nnc(-c2ccc(C)cc2)nc1Oc1ccc(Cl)cc1Cl	2	43	25	50*	17	31*
Cc1ccc(S(=O)(=O)NNC(=O)c2sc(=S)n(C)c2C)cc1	17	10	10	7	-6	.
O=C(Oc1ccc2c(=O)c(Oc3ccc4ccccc4c3)coc2c1)c1cccnc1	19	17	18	11	20	.
O=C(NCc1ccc(Cl)cc1)c1ccc2nc[nH]c2c1	29	.	.	.	.	.
CC1SC(=S)N(c2ccc(N(C)C)cc2)C1=O (centres undefined)	-5	-12	24	4	-3	.
C/C(=N\NC(=S)NCc1ccccc1)c1cccs1	2	38	26	15	28	.
Cc1nn(C)cc1/C=N/NC(=S)Nc1ccc(Cl)cc1Cl	16	24	22	27	9	.
SMILES	NALP1 yeast inh	tim23-1 inh	NLRP3 yeast inh	tim10-1 inh	TIM10 inh	tim10-1 conf
O=C(NCc1ccccc1)c1nc(-c2cccs2)no1	7	12	12	40*	5	38*
CCc1nnc(N/N=C/c2ccc(N3CCC(C)CC3)c([N+](=O)[O-])c2)n1N	0	31	22	48*	36	42*
Cc1ccc(S(=O)(=O)N[C@H](C(=O)OCC(=O)NC(=O)C2CCCCC2)C(C)C)cc1	.	28	7	9	-2	.
COc1ccc(OCCC(=O)OCC(=O)NC2CCCCCCC2)cc1	6	38	4	43*	24	40*
O=C(COC(=O)c1ccccc1C(=O)c1ccccc1)Nc1ccc(SC(F)F)cc1	28	39	24	41*	40	31*
C=CCN1C(=O)C2(NNc3ccccc3O2)c2ccccc21 (centres undefined)	1	36	17	1	34	.
Cn1c(=O)c2c(nc(SCCN3CCOCC3)n2Cc2cccc3ccccc23)n(C)c1=O	20	29	10	44*	23	27
Cc1ccc2c(c1)c1c(n2C)C(C(N)=O)CCC1 (centres undefined)	30	15	22	4	-13	.
CCOc1ccc(-n2c(=O)[nH]cc(C(=O)N3CCCc4ccccc43)c2=O)cc1	16	3	4	-2	-23	.
Cc1ccc(NC(=S)Nc2ccc(Cl)c(Cl)c2)c(OC(F)F)c1	56	48	8	61*	32	38*
Cc1ccc(CNCc2cc3c(C(C)(C)C)nn(-c4ccccc4)c3[nH]c2=O)cc1	8	46	25	50*	24	39*
CCC1CCCCN1C(=O)CSc1nnc(-c2ccc(Cl)s2)o1 (centres undefined)	-4	42	27	51*	9	24
c1csc(-c2nnc(Cc3cccc4ccccc34)o2)c1	-56	26	12	45*	6	22
COc1cccc(/C=N/NC(=O)C(=O)NCc2ccco2)c1O	32	37	7	58*	31	14
Cc1ccc(-n2c(-c3ccccc3)c[n+]3c2CCc2ccccc2-3)c(C)c1	-34	18	-3	43*	32	28
Cc1ccc(C)c(OCCC(=O)OCC(=O)N2CCN(S(=O)(=O)c3ccc(Cl)cc3)CC2)c1	.	28	31	45*	33	29*
COc1ccccc1-n1c(SCC(=O)Nc2cc(C)on2)nc2c([nH]c3ccccc32)c1=O	11	-3	20	-11	18	.
CC#CC(=O)N1CCC(CCC(=O)N(C)Cc2ccccc2)CC1	-11	16	13	5	-5	.
O=C(Nc1cc(Cl)ccc1Cl)Nn1cnnc1	7	-5	13	-7	3	.
Cc1ccnc(OC(C(=O)O)C(OCc2ccccc2)(c2ccc(F)cc2)c2ccc(F)cc2)n1 (centres undefined)	-6	3	21	-5	7	.
